Where a chain is given by its changes, count along the chain named. In all, about 5,800 sequences were measured (“enrichment r”: median about 0.68, highest 2% from about 11 on). Many of the other results were omitted from the sample, so the highest values are more common in it than they were.
T1: UNK ZnF1-6 (called full-length) (human, UniProt Q9C0B0 30-357)
T1 sequence: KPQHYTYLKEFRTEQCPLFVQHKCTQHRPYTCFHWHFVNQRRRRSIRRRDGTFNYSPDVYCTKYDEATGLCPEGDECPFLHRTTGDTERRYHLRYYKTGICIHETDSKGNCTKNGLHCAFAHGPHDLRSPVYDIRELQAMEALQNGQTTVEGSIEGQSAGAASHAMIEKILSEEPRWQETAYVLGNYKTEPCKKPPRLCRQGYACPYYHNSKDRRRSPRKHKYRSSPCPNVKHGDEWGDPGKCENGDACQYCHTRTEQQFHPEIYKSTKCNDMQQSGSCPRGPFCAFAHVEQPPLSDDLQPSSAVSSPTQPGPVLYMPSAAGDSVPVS

B1: chr5:136976780:136976881:-|3pUTR|ENSG00000152377|msi1|FALSE|unique (ssRNA)
RNA: GGGAGUUCUACAGUCCGACGAUCCUUAAAUUAGCAUGUUCCAAUCCAGUCGGCAUUGCCUGAAUACAGUAGCAUCAUACCUAUAGUUGGUCUUAGAUAAGAAAUGAACUACUUGAUAUAGCAAAGUCCUUUGGCUUCGUAAAUCAACAGAGGAUUGAGCAUCA
B2: chr11:118396625:118396726:+|3pUTR|ENSG00000110344|msi1|FALSE|bound_elsewhere (ssRNA)
RNA: GGGAGUUCUACAGUCCGACGAUCAACUUGACAAUGCUCCCCUGGCUUGCAGGAAAUUAUACUUAUUAUAGCAUCACCAAGUUUAGAAAUCAUCACUAAUUUUCACCCUCUGUUGUCUCUUCAUAUUCUUCUUCCUUUUCCUAACAACAGAGGAUUGAGCAUCA
B3: chr3:64018827:64018930:-|CDS|ENSG00000163636|unk|FALSE|unique (ssRNA)
RNA: GGGAGUUCUACAGUCCGACGAUCUGAACUCAUGGAUUAUAAAACAUUUGUGACUUAUACUGUCUAUGUCAGUAUGAUUGCCUUAGAAAGACCAGAUCUCAGGGAAAAGGUAAUGACCAAACUUUAAUACUCAAAUUUAAAGACCAACAGAGGAUUGAGCAUCA
B4: chr8:103442975:103443076:+|3pUTR|ENSG00000164934|msi1|FALSE|bound_elsewhere (ssRNA)
RNA: GGGAGUUCUACAGUCCGACGAUCGGACUAGAUUAAUUGCAAACAUUUUAGUUAUAUGUGUAGAGCUUUAUUGUUACUCCUUUUAGCUACCCUGAAAAAUGAUCCUUAAAGGUGGCCUAGUUGGUAAGACUGUUUUAUCCUUAACAACAGAGGAUUGAGCAUCA
B5: chr12:50748518:50748596:+|3pUTR|ENSG00000066084|msi1_unk|FALSE|overlapping (ssRNA)
RNA: GGGAGUUCUACAGUCCGACGAUCUCAAAUUCAAACUACAGUACUGUGUAAUUAUGUAUAAAGUUUUUUUAUUUAUUUGAAGUUAGACUAGAUAUACGUUUUUAAAUUUAACAUCUGGCUGGACAGUGUUCUAUUAACUCAUUGCAACAGAGGAUUGAGCAUCA
B6: chr3:168010103:168010202:-|3pUTR|ENSG00000173905|msi1_unk|total|mutant (ssRNA)
RNA: GGGAGUUCUACAGUCCGACGAUCGCUCAAACAUAAAUCUGCCUACUGAACUCCCGGAUAUUUAAUUACAAAAAUUAAGAACUCCGACUUUUUUAAAACUUUUGUAUCCGAAAUGCGCAUACAUUUAUAUGAAUAUAUUUUGAUCAACAGAGGAUUGAGCAUCA
B7: chr6:105100707:105100870:-|3pUTR|ENSG00000112276|msi1|FALSE|unique (ssRNA)
RNA: GGGAGUUCUACAGUCCGACGAUCUGAGAUAUAUAUUUUCACAGUCUUUUCUAGAUAUAUUAUUGUUUUAACUUAACAAAUCUUAGCAAUCUCUCAAUGCCUUUUCACUUAUUUUUUUCCAAGUUAUGAUUCUUUUUCCUCACACAACAGAGGAUUGAGCAUCA
B8: chr5:24509697:24509799:-|CDS|ENSG00000040731|unk|FALSE|unique (ssRNA)
RNA: GGGAGUUCUACAGUCCGACGAUCACUCGACUAUGAGAGCCGAAGACUUUAUACUCUGAAAGUCGAAGCAGAAAACACCCAUGUAGAUCCCCGUUUUUAUUACCUAGGACCAUUUAAAGAUACUACCAUAGUGAAAAUCUCUAUCAACAGAGGAUUGAGCAUCA
B9: chr3:168010103:168010202:-|3pUTR|ENSG00000173905|msi1_unk|FALSE|overlapping (ssRNA)
RNA: B6 RNA with C53U, C54A, C83U, C84A, C107U, C108A
B10: chr9:5123879:5124511:-|three_prime_utr|ENSG00000120210|control|control|control (ssRNA)
RNA: GGGAGUUCUACAGUCCGACGAUCCUGGUAAAUUGGAUUGCCAUAUGCAGAAGAAUGAAACUGGACCCAUAUUUAUCACCAUAUAGAAAAAUUAACUCGAUCGAUUACAGACUUAAAUGUAAGAUCUGAAACUAGAAAAAUACUCAACAGAGGAUUGAGCAUCA
B11: chr20:59325757:59325866:+|3pUTR|ENSG00000124205|unk|FALSE|unique (ssRNA)
RNA: GGGAGUUCUACAGUCCGACGAUCUUAUGUGGAUCUGUUCAAAGUAGUCACUGUAUAUACGUAUAGAGAGGUAGAUAGGUAGGUAGAUUUUAAAUUGCAUUCUGAAUACAAACUCAUACUCCUUAGAGCUUGAAUUACAUUUUUCAACAGAGGAUUGAGCAUCA
B12: chr6:105100707:105100870:-|3pUTR|ENSG00000112276|msi1|total|mutant (ssRNA)
RNA: B7 RNA with U51C, A52C, U83C, A84C
B13: chr12:48342538:48342639:-|3pUTR|ENSG00000167528|unk|FALSE|unique (ssRNA)
RNA: GGGAGUUCUACAGUCCGACGAUCUUGUUAAACAUUUUGAGUAUCACUCUUGCAUACUGUUACUAUUAUAUUUUCUCUAUAUAUAGACAGAAAGGCCAUUUUAGAAUAUUAAAGGCUCUGAAAAUUUCUGCAGUAGACCCAACUCAACAGAGGAUUGAGCAUCA
B14: chr6:43570573:43570674:-|CDS|ENSG00000124571|unk|FALSE|unique (ssRNA)
RNA: GGGAGUUCUACAGUCCGACGAUCGGUGUAGGAAACACAGACAGAAUUGGUGAUGUUUAUCCUUUUGCGACUGGCAGAGGAUGUAGUGACUUUUCAGACACUUCCCCCUCAAAGAAGAAGGGACAUCCAGCAAACAUUAACCCACAACAGAGGAUUGAGCAUCA
B15: chr11:73394502:73394603:+|CDS|ENSG00000054967|msi1|total|mutant (ssRNA)
RNA: GGGAGUUCUACAGUCCGACGAUCCACCAUCUCCACACCGUGCAGGGCCUGGCCUCGCUCUCUGGCCCCUGCUGCUCCCGCUGCCGCCAGAAGAAGUGGCCCGAGGUGCUGCUGUCCCCUGAGGCUGCCGCCGCCACUACUCCUCAACAGAGGAUUGAGCAUCA
B16: chr3:107805913:107806014:+|3pUTR|ENSG00000114439|msi1_unk|FALSE|overlapping (ssRNA)
RNA: GGGAGUUCUACAGUCCGACGAUCUACAUGGAGAUUUAAGUUUAAGAUGGUUUAUAUAAUAGGUUAUACCUACAUUUAUAUUGUAGAAUAAAUAUUAAAAAGCCUGUUCCAGAGACUCCCAAGCAGCCUGGGCAGGCAGAUGUACAACAGAGGAUUGAGCAUCA

biological target: T1, UNK ZnF1-6 (called full-length); assay: nsRBNS (natural sequence RNA bind-n-seq); RBNS binding buffer (assumed for nsRBNS): 25 mM Tris pH 7.5, 150 mM KCl, 3 mM MgCl2, 0.01% Triton X-100, 500 ug/ml BSA, 20 U/ml SUPERase-In, 4 C; UNK is unkempt and MSI1 is Musashi-1; names of the RNAs are library labels; protein concentration not given here; high values mean tight binding

**Q.** With B1 as the binder, how does the binding signal read?
**A.** Its binding signal is 8.89 enrichment R.

**Q.** B2 was tested. Which binding signal did it give?
**A.** Its binding signal is 4.24 enrichment R.

**Q.** With B3 as the binder, how does the binding signal read?
**A.** Its binding signal is 0.48 enrichment R.

**Q.** B4 was tested. Which binding signal did it give?
**A.** The binding signal was 6.96 enrichment R.

**Q.** How did the binding signal turn out when B5 was run?
**A.** The binding signal was 6.56 enrichment R.

**Q.** With B6 as the binder, how does the binding signal read?
**A.** The binding signal was 3.17 enrichment R.

**Q.** B7 was tested. Which binding signal did it give?
**A.** The binding signal was 18.7 enrichment R.

**Q.** Which binding signal does the source give for B8 here?
**A.** Its binding signal is 1.94 enrichment R.

**Q.** How did the binding signal turn out when B9 was run?
**A.** Its binding signal is 12.6 enrichment R.

**Q.** B10 was tested. Which binding signal did it give?
**A.** Its binding signal is 21.7 enrichment R.

**Q.** B11 was tested. Which binding signal did it give?
**A.** The binding signal was 20.3 enrichment R.

**Q.** B12 was tested. Which binding signal did it give?
**A.** Its binding signal is 3.08 enrichment R.

**Q.** With B13 as the binder, how does the binding signal read?
**A.** Its binding signal is 3.54 enrichment R.

**Q.** B14 was tested. Which binding signal did it give?
**A.** Its binding signal is 0.529 enrichment R.

**Q.** B15 was tested. Which binding signal did it give?
**A.** Its binding signal is 0.888 enrichment R.

**Q.** For B16, which binding signal is on record?
**A.** Its binding signal is 1.89 enrichment R.

Source: article PMC12136788
